In all, about 1,100 compounds went through this assay and about 540 (49%) were called active. Another 5% or so got no clear call; they are omitted. Cut-off read from the data, not from the text of the source: active = inhibition above about 54%; inconclusive = no clear call, values can overlap the other calls; inactive = below that. The set was probably picked from earlier hits. The list is a sample of the results.

The assay in a line: prion 5' UTR mRNA inhibition, cherry-pick retest (AID 504592). To be noted: cell-based prion protein 5' UTR reporter, plate reader; at 2.5 µM; stronger effect = higher value.
Consider `Cc1ccc(S(=O)(=O)Nc2nc3ccccc3s2)cc1[N+](=O)[O-]`, for which the inhibition is 79.1% (active).
In the case of `COc1ccc(C2=Nn3c(nnc3-c3ccccc3OC)SC2)cc1OC1CCCC1` it was 79.2% (active); in that of `CC12CCC3C(CCC4CC(=O)CCC43C)C1CC(=NO)C2=O` (stereo unspecified), 0.372% (inactive); in that of `OCC1(Cc2ccccc2)CCN(Cc2cc3ccccc3o2)CC1`, -6.23% (inactive).
The value for `Oc1ccc(N2CCN(C(=S)NCc3ccccc3)CC2)cc1` was -21.4% (inactive).
In the case of `COc1ccc(C(=O)Nc2ccccc2C(=O)N/N=C/c2ccc(O)c(OC)c2)cc1` it was 71.2% (active); in that of `CC(=O)OC1C2(CC3N4C(=O)C5(CO)SSC4(CC31O)C(=O)N5C)OC(C)C(C)(C)C2=O` (stereo unspecified), 98.2% (active); in that of `O=C(NNC(=O)c1ccccc1O)c1ccccc1O`, 62.2% (active).
As to `C/C(=N\NC(=O)c1cc2c(s1)CCC(C)C2)c1cccnc1` (stereo unspecified), the inhibition is -16.9% (inactive).
The value for `Cc1ccc(-c2cn3cc(C)ccc3n2)cc1` was 89.9% (active); that for `CCOc1cc(NS(=O)(=O)c2ccc(OC)cc2)c(OCC)cc1NC(C)=O` was -19.5% (inactive); that for `C=CCn1c(C)cc(C2=NNC(=NCC)SC2)c1C` was 95.3% (active).
As to `Cc1ccc(/C=N/NC(=O)COc2ccccc2-c2ccccc2)cc1`, the inhibition is 87.8% (active).
For the molecule `COc1ccccc1N1CCN(C(=O)c2cc(=O)c3cc(C)cc(C)c3o2)CC1`, the inhibition is 91.6% (active).
For `O=C1[C@@H](c2ccccc2)[C@@H](c2ccccc2)N1c1cccnc1`, the inhibition is -4.06% (inactive).
In the case of `O=c1oc2ccccc2cc1-c1cn(-c2ccccc2)c(=S)[nH]1` it was 86.9% (active); in that of `O=C(C1=C[C@H](c2coc3ccccc3c2=O)C[C@H](OCc2ccc(CO)cc2)O1)N1CCN(Cc2ccccc2)CC1`, -63.6% (inactive); in that of `Nc1ccc(OCC(O)C[n+]2ccc(CCS(=O)(=O)[O-])cc2)cc1` (stereo unspecified), -71.6% (inactive).
`Cc1ccc(CCC(=O)Nc2ncc(Cc3cc(Cl)ccc3Cl)s2)o1`: the inhibition is 89.3% (active).
For `CN(NC(=O)c1ccccc1F)c1nc(C(F)(F)F)nc2ccccc12`, the inhibition is 86.4% (active).
The value for `COc1ccc(C(=O)/C=C/Nc2ccccn2)cc1` was 73.9% (active); that for `Cc1ccc(-c2cccc([C@H]3[C@@H]4C=CC[C@@H](C)[C@@H]4C(=O)N3Cc3ccccc3)c2)cc1` was -13.7% (inactive).
The value for `CN(CCO)c1ccc(/C=N/Nc2nncc3ccccc23)cc1` was 72.6% (active); that for `O=C1/C(=C\c2ccc([N+](=O)[O-])cc2)CS(=O)(=O)C/C1=C/c1ccc([N+](=O)[O-])cc1` was 85.3% (active); that for `CCCCNS(=O)(=O)CCNCc1ccccc1OC` was -14.3% (inactive).
On to `Cc1ccc2nc(-c3ccc(Br)cc3)cn2c1`, for which the inhibition was 40% (inactive).
In the case of `COC1C(O)C(C)OC(OC2CCC3(C=O)C(CCC4C3CCC3(C)C(C5=CC(=O)OC5)CCC43O)C2)C1O` (stereo unspecified) it was 91.9% (active).
As to `Cc1cc(Nc2ccccc2)n(C(=O)c2ccc(N)cc2)n1`, the inhibition was 12% (inactive).
In the case of `O=C(Nc1ccc2c(c1)OCCO2)C1CCCC1` it was 33.2% (inactive).
The value for `O=C(CN1C(=O)c2ccccc2S1(=O)=O)N1CCc2ccccc21` was 80% (active).
The value for `C=CCOc1ccc(/C=C2\SC(=S)N(CCC(=O)O)C2=O)cc1` was 61.2% (active).
With `CSc1nc(-c2ccccc2)nc(C(Cl)Cl)n1`, the inhibition is 89.8% (active).
In the case of `CCCOC(=O)c1[nH]c2c(c1C)C(=O)CC(c1cccs1)C2` (stereo unspecified) it was 88.2% (active).
In the case of `CC(C)(C)C1CCc2c(sc3nc(SCC(N)=O)nc(N)c23)C1` (stereo unspecified) it was -25.3% (inactive); in that of `CCn1c(=O)c(=O)[nH]c2c(=O)oc3ccc(S(=O)(=O)Nc4ccc(OC)cc4)cc3c21`, -6.15% (inactive).
On to `COc1cccc2c1C(=O)c1c(O)c3c(c(O)c1C2=O)CC(O)(C(C)=NNC(=O)c1ccc(Cl)c(Cl)c1)CC3OC1CC(N)C(O)C(C)O1` (stereo unspecified), for which the inhibition is 82.4% (active).
`CC1Cc2ccccc2N1C(=O)c1cc2sccc2n1Cc1ccccc1` (stereo unspecified): the inhibition is -33.3% (inactive).
As to `COc1ccc(OC)c(Cc2cnc3nc(N)nc(N)c3c2C)c1`, the inhibition was -3.64% (inactive).
As to `CCC(C)(O)C(=O)OC1C(=O)OC2CC3C(C)=CC(=O)C(O)C3(C)C3C4(O)OCC23C1C(C)C4O` (stereo unspecified), the inhibition was 83% (active).
Turning to `COc1cc([N+](=O)[O-])ccc1NC(=S)N1CCN(c2ccccn2)CC1`, the inhibition is -10.7% (inactive).
Turning to `CC(C)(C)c1ccc(Oc2ccc(N)cc2)cc1`, the inhibition was 85.6% (active).
In the case of `CC(=O)c1ccc(Oc2cc(C)nc(-n3nc(C)cc3C)n2)cc1` it was 83.7% (active).
The value for `COc1cc(OC)cc(C(=O)N[C@H](C(=O)Nc2nc3ccccc3[nH]2)C(C)C)c1` was 44.9% (inactive).
For the molecule `CCC(C)Cn1c(O)cc2nn(-c3nc4ccccc4s3)c(=O)c-2c1C` (stereo unspecified), the inhibition was 89.8% (active).
As to `NC(=O)c1ccc(NC(=O)COC(=O)c2ccc([N+](=O)[O-])cc2)cc1`, the inhibition was 91.9% (active).
In the case of `Cc1cc(NC(=O)/C=C/C(=O)N(CC(=O)NC2CCCC2)c2ccc(F)cc2)no1` it was 15.5% (inactive); in that of `COC(=O)Cc1[nH]n(-c2nc3ccccc3s2)c(=O)c1C(C)=Nc1ccc(OC)cc1`, 80.6% (active); in that of `O=C(CSc1ncnc2sccc12)N1CCN(C(=O)c2cccs2)CC1`, 9.5% (inactive).
In the case of `Clc1ccc2nc(-c3ccccc3)nc(C(Cl)Cl)c2c1` it was 89.1% (active); in that of `CN(c1ccc2nc3ccccc3c(=O)n2n1)C1CCCCC1`, 86.2% (active); in that of `COc1cc(SC)ccc1C(=O)Nc1nc(C)cs1`, 79% (active).

Source of the values: PubChem BioAssay AID504592 (Broad Institute, 2011).
